nsP2pro primary = inhibitors of chikungunya virus nsP2 protease; FRET peptide cleavage, nsP2pro, fluorescence 1 h; 31,000 compounds, 1.1% hits; AID 1964107; Potency, µM (doses to about 24.9 µM), without a hit: at the highest dose activity change, negative = inhibition, most hits filed as inhibitors; further: nearly all actives have a fitted effect of over 60% in size
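Recombinant nsP2pro (150 nM) was preincubated with compound 15 min at room temperature in 10 mM Tris-HCl pH 8.0, 0.01% Tween 20. Peptide 2 FRET substrate (2.5 uM) was then added and fluorescence read after 1 h. Seven-point series, up to 25 uM.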
nsP2 cell sec = secondary cell-based test for CHIKV nsP2 protease inhibitors. shares compounds with nsP2pro primary. cell-based CHIKV nsP2 protease reporter assay. Potency, µM (doses to about 51.1 µM), inactives show at the top dose activity change, negative = inhibition, hits mostly inhibitors. 450 compounds, 10% hits. AID 1964100; further: nearly all actives have a fitted effect of over 70% in size
NSP2 full ctr = selectivity test for CHIKV nsP2 protease inhibitors: full-length NSP2; shares compounds with nsP2pro primary; Full-length CHIKV NSP2 protease enzymatic counterscreen; Potency, µM (series often up to 50.7 µM), inactives show at the top dose activity change, negative = inhibition, most hits filed as inhibitors; 410 compounds, 39% hits; further: nearly all actives have a fitted effect of over 65% in size
Furin counterscr = human furin inhibition, counterscreen for nsP2pro inhibitors. shares compounds with nsP2pro primary. Recombinant human furin enzymatic counterscreen, fluorogenic substrate. Potency, µM (highest dose often 50.6 µM), for the others: at the highest dose activity change, negative = inhibition, actives largely listed as inhibitors. 410 compounds, 6% hits. AID 1964102
nsP2 NS23 pep = blocks CHIKV nsP2 protease cleavage of endogenous NS2/3 peptide. Purified CHIKV nsP2 protease, endogenous NS2/3 peptide cleavage. Potency, µM (highest dose often 51 µM), without a hit: at the highest dose activity change, negative = inhibition, usual class: inhibitors. shares compounds with nsP2pro primary. 410 compounds, 34% hits; further: nearly all actives have a fitted effect of over 55% in size
Papain cs = inhibits papain in a CHIKV nsP2 protease selectivity counterscreen. purified papain protease activity, enzymatic inhibition. shares compounds with nsP2pro primary. AID 1964104. Potency, µM (top dose mostly 51 µM), for the others: at the top dose activity change, negative = inhibition, hits mostly inhibitors. 410 compounds, 5% hits
nsP2pro conf qHTS = confirmation of CHIKV nsP2 protease inhibitors; Potency, µM (titrated, usually from 25.5 µM), for inactives: at the top dose activity change, negative = inhibition, actives largely listed as inhibitors; AID 1964105; CHIKV nsP2 protease enzymatic activity, qHTS; 410 compounds, 43% hits; shares compounds with nsP2pro primary; further: nearly all actives have a fitted effect of over 75% in size
HCV NS3 4A cs = HCV NS3/4A protease inhibition, counterscreen | shares compounds with nsP2pro primary | HCV NS3/4A protease biochemical counterscreen | Potency, µM (series often up to 50.9 µM), usual class: inhibitors | 410 compounds, 20% hits; further: nearly all actives have a fitted effect of over 55% in size
* marks the source's active call; other numbers are inactive results; i = inactive; ? = inconclusive; [ ] = another dose, or the depositor's remark. The list is a sample of the results. The call rests on the fitted dose curve. On the % scale 0 is the no-effect control and ±100 the full control effect; potency means the concentration at half of the fitted maximal effect.

SMILES	nsP2pro primary	others
CCCCCCCCC=CCCCCCCCC(=O)NCCOC(=O)CC(C(=O)O)S(=O)(=O)O (centres undefined)	12.7%
CC/C(C)=C/C(=O)OC1C(OC2(C)CCC3C(C4C(C)CCC42)C3(C)C)OC(C)C(O)C1O (centres undefined)	?	nsP2 cell sec=?;NSP2 full ctr=4.8%[17.3 µM];Furin counterscr=-17.0%[17.3 µM];nsP2 NS23 pep=-1.6%[17.2 µM];Papain cs=?;nsP2pro conf qHTS=-9.8%[8.62 µM];HCV NS3 4A cs=i
CCOc1ccc(CCNC(=O)c2cc3cccnc3n2Cc2cccc(C)c2)cc1OCC	4.2%
O=C(O)C(=O)O	-7.4%
Cc1ccc(OCCn2c(CCNCC3CCCCC3)nc3ccccc32)cc1	-3.9%
COc1ccc(S(=O)(=O)Nc2ccc3n(c2=O)C[C@H]2C[C@@H]3CN(C(=O)c3ccccn3)C2)cc1	-28.8%
O=S(=O)(c1ccccc1)n1nc(-c2ccccc2)nc1NCc1ccc(Cl)cc1	-10.3%
Cc1coc2c1C(=O)C(=O)c1c-2ccc2c(C)cccc12	?	nsP2 cell sec=-1.6%;NSP2 full ctr=?;Furin counterscr=-13.5%;nsP2 NS23 pep=?;Papain cs=?;nsP2pro conf qHTS=?;HCV NS3 4A cs=i
CC(C)NC(=O)C[C@@H]1C[C@H]2O[C@H](CNC(=O)NCc3ccccc3)[C@@H](O)[C@H]2O1	-9.5%[39.2 µM]
CCCCN1C(=O)c2ccccc2C1=O	-6.7%
Cc1noc([C@@H]2CN(C(=O)c3cc(C4CC4)[nH]n3)C[C@H]2C(N)=O)n1	-13.7%
C[C@@H]1O[C@@H](O[C@H]2[C@@H]3C=CO[C@@H](O[C@@H]4O[C@H](CO)[C@@H](O)[C@H](O)[C@H]4O)[C@@H]3[C@@]3(CO)O[C@@H]23)[C@H](OC(=O)/C=C/c2ccc(O)c(O)c2)[C@H](O)[C@H]1O	?	nsP2 cell sec=-2.7%[17.6 µM];NSP2 full ctr=-1.5%[17.3 µM];Furin counterscr=-8.6%[17.3 µM];nsP2 NS23 pep=-13.3%[17.2 µM];Papain cs=-11.7%[17.2 µM];nsP2pro conf qHTS=-24.1%[8.62 µM];HCV NS3 4A cs=i
CNc1oc(-c2cccc3ncccc23)nc1C#N	-3.4%
Cn1cc(-c2ccc3c(n2)CN(Cc2ccc(F)cc2)C(=O)CO3)cn1	-4.5%[39.2 µM]
